This is part of a sample that, as a whole, favours compounds with a hit. Of some 83,000 tested, about 20% had one in any assay.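 Results are percent growth after 48 hours of single-concentration exposure. 100 means growth as in untreated cells, lower positive values show inhibition; negative values down to -100 show cell death.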 Unmarked numbers belong to inactive results. Calls of active or inactive are those of the source. The calls were made as follows: active = growth percent below 10; inactive = the rest.

Some test systems named below: SR leukemia; RPMI-8226 leukemia; OVCAR-8 ovarian; OVCAR-5 ovarian; OVCAR-4 ovarian; SK-OV-3 ovarian; IGROV1 ovarian; OVCAR-3 ovarian; HS 578T breast; NCI/ADR-RES ovarian; T-47D breast; BT-549 breast; MDA-MB-435 melanoma; SW-620 colon; MCF7 breast; HCT-116 colon; HCC-2998 colon; KM12 colon.
Test in all cases: NCI-60 one-dose screen, 48 h (100 = growth as untreated, 0 = no growth, -100 = all killed)
Settings in all cases: 10 µM unless noted

As to `CC(=O)/C(Br)=C/c1ccc(Br)o1`, the growth is -18.2% (active) with SR leukemia; 67.1% in the experiment with RPMI-8226 leukemia; 79% in the experiment with OVCAR-8 ovarian; 95.6% in the experiment with OVCAR-5 ovarian; 86.1% in the experiment with OVCAR-4 ovarian; 104% in the experiment with SK-OV-3 ovarian. Besides, the growth in the experiment on IGROV1 ovarian was 86.9%; in the experiment with OVCAR-3 ovarian, 23.5%; with HS 578T breast, 26.7%; in the experiment on NCI/ADR-RES ovarian, 93.9%; with T-47D breast, 44.8%; in the experiment with BT-549 breast it was 52.1%. Further, the growth in the experiment with MDA-MB-435 melanoma is 62.4%; in the experiment on SW-620 colon, 15.4%; in the experiment with MCF7 breast it was 33%; in the experiment on HCT-116 colon it was -66.2% (active); in the experiment on HCC-2998 colon, 93.4%; in the experiment with KM12 colon, 105%.

For `CCc1ccc(Cc2cnc(NC(=O)c3cc(C)oc3C)s2)cc1`, the growth with SR leukemia was 19.5%; in the experiment on RPMI-8226 leukemia, 51%; with OVCAR-8 ovarian it was 52.9%; with OVCAR-5 ovarian, 55.2%; in the experiment on OVCAR-4 ovarian, 54.7%; in the experiment on SK-OV-3 ovarian, 52.8%. The growth with IGROV1 ovarian was 43%; in the experiment with OVCAR-3 ovarian it was 16.7%; with HS 578T breast, 23.6%; in the experiment on NCI/ADR-RES ovarian, 34.1%; with T-47D breast it was 34.4%; with BT-549 breast it was 44.8%. In addition, the growth with MDA-MB-435 melanoma was -21.5% (active); in the experiment on SW-620 colon, 18.3%; with MCF7 breast, 16.5%; in the experiment with HCT-116 colon, 20.4%; with HCC-2998 colon, 58.3%; with KM12 colon, 22%.

For the compound `Clc1ccc2c(NCCCn3cnc4c(N5CCCC5)nc(Cl)nc43)ccnc2c1`, the growth is 84.2% in the experiment with SR leukemia; 115% with RPMI-8226 leukemia; 103% with OVCAR-8 ovarian; 101% in the experiment with OVCAR-5 ovarian; 100% with OVCAR-4 ovarian; 88.2% in the experiment on SK-OV-3 ovarian. Moreover, the growth in the experiment on IGROV1 ovarian was 89%; in the experiment on OVCAR-3 ovarian it was 101%; with HS 578T breast it was 104%; with NCI/ADR-RES ovarian, 93.3%; in the experiment on T-47D breast, 85.6%; in the experiment on BT-549 breast, 97.7%. The growth with MDA-MB-435 melanoma was 101%; in the experiment with SW-620 colon, 103%; in the experiment on MCF7 breast it was 91.9%; in the experiment with HCT-116 colon it was 93.4%; in the experiment on HCC-2998 colon, 108%; in the experiment on KM12 colon, 98.1%.

With `COc1cc(/C=C/C(=O)c2ccc(-n3cc(CN4CCN(c5cc6c(cc5F)c(=O)c(C(=O)O)cn6C5CC5)CC4)nn3)cc2)cc(OC)c1OC`, the growth in the experiment on SR leukemia is 21.3%; in the experiment on RPMI-8226 leukemia it was 6.02% (active); in the experiment on OVCAR-8 ovarian, 80.7%; with OVCAR-5 ovarian, 92.7%; with OVCAR-4 ovarian it was 96.7%; with SK-OV-3 ovarian it was 79%. Also, the growth was 79.4% in the experiment on IGROV1 ovarian; 84.9% in the experiment on OVCAR-3 ovarian; 71.2% with HS 578T breast; 85.6% in the experiment with NCI/ADR-RES ovarian; 101% with T-47D breast; 92.5% in the experiment with BT-549 breast. The growth was 81.9% in the experiment with MDA-MB-435 melanoma; 85.9% in the experiment with SW-620 colon; 61.4% in the experiment with MCF7 breast; 17.3% in the experiment with HCT-116 colon; 83.3% in the experiment with HCC-2998 colon; 87.1% in the experiment with KM12 colon.

Regarding `O=C(/C=C/c1ccco1)Nc1ncc(Cc2ccc(F)cc2)s1`, the growth in the experiment with SR leukemia was 16.1%; in the experiment with RPMI-8226 leukemia, 32.4%; in the experiment on OVCAR-8 ovarian it was 22.2%; with OVCAR-5 ovarian it was 32.5%; with OVCAR-4 ovarian, 63.9%; in the experiment with SK-OV-3 ovarian, 39.3%. Moreover, the growth was 27.2% with IGROV1 ovarian; -8.58% (active) in the experiment on OVCAR-3 ovarian; 11.3% in the experiment with HS 578T breast; 0.377% (active) in the experiment with NCI/ADR-RES ovarian; 49.3% in the experiment with T-47D breast; 24.2% in the experiment on BT-549 breast. Moreover, the growth in the experiment on MDA-MB-435 melanoma is -17.6% (active); with SW-620 colon, 25.4%; in the experiment with MCF7 breast it was 15.8%; in the experiment on HCT-116 colon, 19.5%; in the experiment with HCC-2998 colon, 7.46% (active); in the experiment on KM12 colon it was 16.1%.

Consider `CN1CCN(CCCNC(=O)c2c3c(n4ccccc24)C(=O)c2ncccc2C3=O)CC1`, for which the growth with SR leukemia is -8.6% (active); in the experiment with RPMI-8226 leukemia it was 29.4%; in the experiment on OVCAR-8 ovarian it was -9.12% (active); in the experiment on OVCAR-5 ovarian, 39.4%; with OVCAR-4 ovarian, -100% (active); in the experiment with SK-OV-3 ovarian, 28.6%. Besides, the growth in the experiment with IGROV1 ovarian is -24.6% (active); in the experiment on OVCAR-3 ovarian, -10.7% (active); with HS 578T breast it was 61.2%; in the experiment with NCI/ADR-RES ovarian it was 40.9%; in the experiment with T-47D breast, -4.38% (active); in the experiment with BT-549 breast it was 54.8%. Also, the growth in the experiment with MDA-MB-435 melanoma was -81.1% (active); in the experiment with SW-620 colon, -5.63% (active); in the experiment on MCF7 breast, -43.8% (active); with HCT-116 colon, -16.4% (active); in the experiment with HCC-2998 colon, -32.2% (active); in the experiment with KM12 colon it was 11.3%.

`COc1ccc2c(O)cc3c(c2c1)[C@H](CCl)CN3C(=O)c1cc2cc(NC(=O)CCN3CCOCC3)ccc2[se]1`: the growth in the experiment with SR leukemia was 52.5%; with RPMI-8226 leukemia it was 79.7%; with OVCAR-8 ovarian it was -98.1% (active); with OVCAR-5 ovarian it was -44.6% (active); with OVCAR-4 ovarian, -25.4% (active); in the experiment with SK-OV-3 ovarian, -42% (active). Further, the growth was -60.1% (active) in the experiment on IGROV1 ovarian; -7.3% (active) with OVCAR-3 ovarian; 5.52% (active) in the experiment with HS 578T breast; -34.4% (active) in the experiment on NCI/ADR-RES ovarian; -21.4% (active) in the experiment on T-47D breast; -72.8% (active) with BT-549 breast. For the same compound, the growth in the experiment with MDA-MB-435 melanoma is -67.5% (active); in the experiment with SW-620 colon, -41.4% (active); in the experiment on MCF7 breast, -48% (active); in the experiment on HCT-116 colon, -55.1% (active); in the experiment on HCC-2998 colon it was -88.3% (active); in the experiment with KM12 colon, -57.4% (active).

As for `Nc1ncc(-c2ccc3ncnc(N4CCc5cc(F)c(Cl)cc54)c3c2)cn1`, the growth with SR leukemia is 36.5%; in the experiment with RPMI-8226 leukemia, 20.8%; in the experiment on OVCAR-8 ovarian it was 45.4%; in the experiment with OVCAR-5 ovarian it was 27%; in the experiment with OVCAR-4 ovarian, 54.6%; in the experiment with SK-OV-3 ovarian, 29.4%. The growth in the experiment with IGROV1 ovarian was 9.49% (active); in the experiment with OVCAR-3 ovarian it was 37.9%; with HS 578T breast, 13.2%; with NCI/ADR-RES ovarian it was 50.4%; with T-47D breast it was 8.79% (active); in the experiment with BT-549 breast, 33.7%. Also, the growth is 55.8% in the experiment on MDA-MB-435 melanoma; 66.4% in the experiment on SW-620 colon; 24.3% in the experiment on MCF7 breast; 46.9% in the experiment with HCT-116 colon; 61.5% in the experiment on HCC-2998 colon; 58% in the experiment on KM12 colon.

Values taken from PubChem BioAssay (NCI).
